Source: PubChem (National Center for Advancing Translational Sciences (NCATS))
MCF10A rerep – inducers of DNA re-replication in MCF 10A breast cells; MCF 10A DNA re-replication, Hoechst nuclear intensity, 48 h; Potency, µM (titrated, usually from 46.1 µM), without a hit: at the highest dose activity, positive = re-replication, actives largely listed as activators; hit rate 2.9% among 350,000; AID 624296; further: % of control where 0% means no effect; nearly all actives have a fitted effect of over 50% in size
KB-V1 cytotox – KB-V1 MDR subline cytotoxicity. KB-V1 MDR cells viability, CellTiter-Glo, 72 h. Potency, µM (highest dose often 46.1 µM), actives largely listed as cytotoxic. hit rate 3.4% among 400,000; further: on the % scale 0 is the no-effect control and ±100 the full control effect; nearly all actives have a fitted effect of over 60% in size
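Potencies derive from concentration-effect curves fitted to normalized luminescence (CellTiter-Glo) of KB-V1 cells treated for 72 h at 37 degrees C in phenol-red-free DMEM containing 10% FBS.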
SW480 rerep – DNA re-replication induction in SW480 cells; Potency, µM (doses to about 46.1 µM), inactives show at the top dose re-replication activation, actives largely listed as activators; AID 624297; SW480 DNA re-replication, Hoechst DNA content imaging, 48 h; hit rate 1.8% among 340,000; further: % of control where 0% means no effect; nearly all actives have a fitted effect of over 55% in size
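Readout is total intensity of Hoechst-stained nuclei, excited at 405 nm and collected at 500-530 nm. Compound treatment lasted 48 hr at 37 C in 5% CO2 before staining.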
KB-3-1 cytotox – KB-3-1 parental cell cytotoxicity; hit rate 1.4% among 400,000; KB-3-1 viability, CellTiter-Glo ATP luminescence, 72 h; AID 1347075; Potency, µM (highest dose often 46.1 µM), most hits filed as cytotoxic; further: on the % scale 0 is the no-effect control and ±100 the full control effect; nearly all actives have a fitted effect of over 60% in size
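KB-3-1 cells, DMEM (no phenol red) + 10% FBS; compound by pin transfer, 72 h, 37 °C. Readout: CellTiter-Glo luminescence after 10 min. Data normalized, curve-fitted.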
ELG1 DNA repair – blocks ELG1-dependent DNA repair in HEK293T cells. HEK293T ELG1-luciferase reporter, luminescence, 16 h; DNA damage induced by 5-fluorouridine. Potency, µM (series often up to 46.1 µM), for the others: at the top dose activity change, negative = inhibition, hits mostly inhibitors. hit rate 2.3% among 330,000. AID 504467; further: on the % scale 0 is the no-effect control and ±100 the full control effect; nearly all actives have a fitted effect of over 55% in size
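Luminescence from the luciferase reporter, measured 30 min after ONE-Glo reagent at room temperature, was the read-out. Beforehand, 2,000 cells per well were exposed for 16 hr at 37 °C to 5-fluorouridine together with compound or vehicle.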
An asterisk follows results filed as active; i = inactive; ? = inconclusive; / = not tested or not shown; [ ] = remark or other dose. Only some compounds are listed: those with a hit (about 8.2% of all), similar ones and a draw of the others. The call rests on the fitted dose curve; in most records, active means well fitted curve in the direction sought with a large enough effect; inconclusive means small, poorly fitted or top-dose-only effect, or another doubt; inactive means no such curve, though single readings can be large; an effect the other way counts as inactive or inconclusive. Potency means the concentration at half of the fitted maximal effect.

SMILES	MCF10A rerep	KB-V1 cytotox	SW480 rerep	KB-3-1 cytotox	ELG1 DNA repair
C[C@H](CO)N1C[C@H](C)[C@@H](CN(C)S(=O)(=O)c2ccc(-n3cccn3)cc2)OCc2cn(nn2)CCCC1=O	/	i	/	i	/
CCCCCCn1c(SCC(=O)NC2CCS(=O)(=O)C2)nc2ccccc2c1=O (stereo not drawn)	/	i	/	i	/
Nc1nc2nc(-c3cccs3)cc(C(F)(F)F)n2n1	20.6µM*	i	?	i	28.4%
COc1ccc(-c2nnc(Nc3ccc(OCC(N)=O)cc3)c3ccccc23)cc1	/	i	/	i	/
CSc1cccc(NC(=O)C2CCCN(S(=O)(=O)c3ccc(F)cc3)C2)c1 (stereo not drawn)	16.1%	?	1.6%	i	20.6µM*
CO/N=C(/C(=O)N[C@@H]1C(=O)N2C(C(=O)O)=CCS[C@H]12)c1csc(N)n1	1.4%	/	-0.1%	/	/
C/C(=N\Nc1nc(C)cc(-c2ccccc2)n1)c1ccc(O)cc1	-0.3%	?	?	i	?
Cc1ccccc1CNc1ccc(C(CC(N)=O)NC(=O)c2ccc(Br)cc2)cc1[N+](=O)[O-] (stereo not drawn)	10.3µM*	i	?	i	-24.0%
Cc1ccc(S(=O)(=O)N(C)C)cc1NC(=S)NC12CC3CC(CC(C3)C1)C2	?	i	4.4%	i	?
Cc1ccc2c(c1)N(C(=O)NC1CCCCC1)C(C)(C)CC2C (stereo not drawn)	9.2µM*	i	?	i	?
COc1cccc(-n2c(SCC(=O)N3CCc4ccccc43)nc3c([nH]c4ccccc43)c2=O)c1	/	?	/	i	/
COc1ccc(C2=NOC(COc3ccc4c(C)cc(=O)oc4c3)C2)c(OC)c1 (stereo not drawn)	25.9µM*	14.6µM*	11.6µM*	5.8µM*	?
NC(=O)c1ccsc1NC(=O)COC(=O)c1cc(=O)[nH]c2ccccc12	-4.0%	i	3.4%	i	?
CC(O)/C=C/c1ccc2ccccc2n1 (stereo not drawn)	18.4µM*	?	?	?	13.9%
CCOC(=O)c1sc2nc(CC(=O)OC)nc(NCc3ccco3)c2c1C	-0.5%	3.26µM*	0.5%	i	?
O=C(CN1CCN(c2ccccc2)CC1)Nc1ccccc1Sc1ccccc1	?	?	/	i	?
Cc1ccc(CNC(=O)C2(NC(=O)Nc3ccc(C)cc3)CCCCC2)cc1	-3.3%	?	16.4µM*	i	-5.9%
CCCCC(=O)Nc1cccc(NC(=O)c2ccc(Br)o2)c1	-1.2%	11.6µM*	1.1%	i	?
O=C(O)c1ccccc1NCc1cccnc1	1.7%	i	3.5%	i	/
Nc1cccc(CCc2nc3cc4ccccc4cc3[nH]2)c1	7.31µM*	5.8µM*	3.66µM*	5.17µM*	?
COc1cc(NC(=O)c2ccco2)c(OC)cc1NC(=O)CCC(=O)Nc1cc(C)cc(C)c1	-185.5%[0.0737 µM]	i	0.0%	i	20.6µM*
CCc1cc(C(=O)c2ccccc2OC)c(N)s1	-11.0%	?	1.6%	i	?
Clc1ccccc1OCCCOc1cccc2cccnc12	13.1%	?	-1.5%	i	?
COc1ccccc1C(=O)Nc1ccc(S(=O)(=O)N2CCCCC2c2cccnc2)cc1 (stereo not drawn)	2.0%	i	15.8%	i	23.1µM*
Cc1c[n+](CC(=O)c2ccccc2)cs1	?	i	?	i	?
SMILES	MCF10A rerep	KB-V1 cytotox	SW480 rerep	KB-3-1 cytotox	ELG1 DNA repair
c1ccc(-c2nc(-n3ccnc3)nc(-n3ccnc3)n2)cc1	?	?	8.0%	i	?
CC(O)c1nc2ccccc2n1Cc1ccccc1 (stereo not drawn)	11.3%	i	-8.2%	i	1.7%
COc1cc2c(cc1OC)CN(C(=O)CCOc1ccccc1C)CC2	?	16.4µM*	?	?	?
CC(C)(C)NC(=O)C(c1ccc(F)cc1)N(Cc1ccco1)C(=O)c1csnn1 (stereo not drawn)	0.7%	i	-2.4%	i	-11.1%
Cc1ccc(C2=CC(c3ccc(N(C)C)cc3)n3nnnc3N2)cc1 (stereo not drawn)	23.1µM*	i	?	i	-6.1%
Clc1ccc(-c2cn3cc(Br)ccc3n2)cc1Cl	19.9%	i	1.4%	i	?
O=C1c2ccccc2C(=O)c2c(Nc3ccc(CCO)cc3)ccc(O)c21	-12.3%	i	0.0%	i	14.6µM*
Cc1ccccc1N1CCN(c2ncnc3c2cnn3Cc2ccc(Cl)cc2)CC1	3.5%	?	16.9%	18.4µM*	?
Cc1nc(SCC(=O)NC2CCCC2)c2c(C)c(C)sc2n1	?	i	-0.1%	i	6.7%
Cc1cc(Br)ccc1NC(=O)CN(C)C(=O)CN1C(=O)NC(C)(C2CC2)C1=O (stereo not drawn)	-2.4%	?	2.7%	i	15.8%
O=C(NC1CCOC1=O)c1ccccc1 (stereo not drawn)	-30.4%	i	-8.2%	i	/
O=C(Oc1cccc2cccnc12)c1cccs1	5.17µM*	11.6µM*	?	?	-24.8%
COc1ccc(NC(=O)c2cc(S(=O)(=O)Nc3ccc(OC)cc3)cs2)cc1	3.2%	20.6µM*	-13.1%	i	?
O=C(Nc1cccc2c1CCCC2)c1cc([N+](=O)[O-])ccc1Cl	?	?	-2.9%[9.22 µM]	23.1µM*	?
Cc1ccc(-c2nnc(NCc3nc4ccccc4[nH]3)c3ccccc23)cc1S(=O)(=O)N(C)C	?	?	2.8%	i	10.3µM*
COc1cc(CNc2ccc(C(=O)O)cc2)cc(Br)c1OCC(=O)NC(C)(C)C	-3.6%	?	-22.5%	i	-11.1%
COC(=O)Cn1c2ccccc2c2nc3ccccc3nc21	1.4%	i	8.4%	i	15.5%
C=CCN(c1ccccc1)S(=O)(=O)c1cccc(C(=O)Nc2nc3ccccc3[nH]2)c1	26.2%	i	6.6%	i	23.1µM*
COc1ccc(-c2cc(C(=O)Nc3sc4c(c3C#N)CCCC4)c3ccccc3n2)cc1	4.4%	?	18.3%	i	?
CC(=O)N1CCN(CC(=O)Nc2ccccc2Sc2ccc(Cl)cc2)CC1	8.9%	5.8µM*	1.6%	?	-12.6%
Cc1cc(OC(C)C(=O)N2CCN(CCc3ccccn3)CC2)ccc1Cl (stereo not drawn)	/	?	/	i	/
